From PubChem BioAssay (Tox21)
Results filed as inconclusive are left out. A call without a number means that no potency is given here. Activity calls are given as the source filed them. The call rests on the fitted dose curve; in most records, active means well fitted curve in the direction sought with a large enough effect in the repeat runs; inconclusive means weak or mixed curves; inactive means no such curve, though single readings can be large; an effect the other way counts as inactive or inconclusive.

Test: qHTS assay to identify small molecule agonists of the RXR signaling pathway - cell viability counter screen (AID 1159529); further: nearly all actives have a fitted effect of over 50% in size; further: potency means the concentration at half of the fitted maximal effect
Conditions: RXR-alpha-bla HEK293T viability, CellTiter-Glo, 16 h; series mostly up to 76.8 µM
In short: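 HEK 293T RXRa-bla cells, 2% CS-FBS; 5 h settle; cpd 16 h 37 C, 5% CO2; CellTiter-Glo 30 min RT, luminescence. Tetraoctyl ammonium bromide as positive control.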
In the case of `CCOc1ccc(Cc2nccc3cc(OCC)c(OCC)cc23)cc1OCC`, the Potency is reported as “inactive”. For `O=c1cc(-c2ccccc2)oc2cc(O)cc(O)c12`, the Potency was “inactive”. For `CCC(C)(C)OC`, the Potency was 48.8 µM (active). For `O=C1c2ccccc2C(=O)C1c1ccc(Br)cc1`, the Potency was “inactive”. In the case of `COC(=O)c1nc(Cl)c(Cl)nc1N`, the Potency is reported as 13.4 µM (active). In the case of `COc1cc(N)c(Cl)cc1C(=O)NC1CCN(CCCOc2ccc(F)cc2)CC1OC` (centres undefined), the Potency is reported as “inactive”. For `Cc1cccc(O)c1N`, the Potency was “inactive”. In the case of `OCCN1CCN(CCCN2c3ccccc3Sc3ccc(Cl)cc32)CC1`, the Potency is reported as 16.9 µM (active). For `CC(C)=CCC/C(C)=C/CC/C(C)=C/C(=O)OCC(=O)[C@@]1(O)CC[C@H]2[C@@H]3CCC4=CC(=O)C=C[C@]4(C)[C@H]3[C@@H](O)C[C@@]21C`, the Potency was “inactive”. For `O=C(O)CCc1nc(-c2ccccc2)c(-c2ccccc2)o1`, the Potency was “inactive”. In the case of `c1csc(SSc2cccs2)c1`, the Potency is reported as 38.9 µM (active). With `CN1C(=O)c2ccccc2C1=O` the Potency was “inactive”. With `CN1CCCC(n2nc(Cc3ccc(Cl)cc3)c3ccccc3c2=O)CC1` (centres undefined) the Potency was 5.35 µM (active). With `CCOc1cccc(-n2cc(C(=O)N3CCN(c4cc(C(=O)O)c5ccccc5c4)CC3)nc2-c2ccc(C)cc2)c1` the Potency was “inactive”. For `CCCCCCNC(=O)n1cc(F)c(=O)[nH]c1=O`, the Potency was “inactive”. With `O=C1c2ccccc2C(=O)c2c(O)c(O)cc(O)c21` the Potency was “inactive”. With `O=C(CCc1ccc(O)cc1)c1c(O)cc(O)cc1O` the Potency was “inactive”. For `CCOC(=O)c1ccccc1C(=C1C=C(Br)C(=O)C(Br)=C1)c1cc(Br)c(O)c(Br)c1`, the Potency was “inactive”. With `Cc1ccc(Cl)c(Nc2ccccc2C(=O)O)c1Cl` the Potency was “inactive”. With `CCc1ccccc1` the Potency was “inactive”. In the case of `CC(C)COCC(CN(Cc1ccccc1)c1ccccc1)N1CCCC1` (centres undefined), the Potency is reported as 19 µM (active). For `CC(=O)OCC[N+](C)(C)C`, the Potency was “inactive”. In the case of `CC1CC(OC(=O)C(O)c2ccccc2)CC(C)(C)N1C` (centres undefined), the Potency is reported as “inactive”. For `CCCCC(CC)CN` (centres undefined), the Potency was “inactive”. For `CC1(C)[C@@H](OC(=O)CCC(=O)O)CC[C@]2(C)[C@H]3C(=O)C=C4[C@@H]5C[C@@](C)(C(=O)O)CC[C@]5(C)CC[C@@]4(C)[C@]3(C)CC[C@@H]12`, the Potency was “inactive”. For `CC(C)c1nc(CN(C)C(=O)N[C@H](C(=O)N[C@@H](Cc2ccccc2)C[C@H](O)[C@H](Cc2ccccc2)NC(=O)OCc2cncs2)C(C)C)cs1`, the Potency was 9.52 µM (active). With `O=C1c2ccccc2C(=O)N1CCc1noc(-c2ccc(CN3CCCCCC3)s2)n1` the Potency was “inactive”. For `COC(=O)CS`, the Potency was “inactive”. With `C[C@H]1c2cccc(O)c2C(O)=C2C(=O)[C@]3(O)C(O)=C(C(N)=O)C(=O)[C@@H](N(C)C)[C@@H]3[C@@H](O)[C@@H]21` the Potency was “inactive”. For `CC(=O)NC1(c2cccc(F)c2)CCN(CC[C@@]2(c3ccc(Cl)c(Cl)c3)CN(c3ccccc3)C(=O)CO2)CC1`, the Potency was 19.6 µM (active). In the case of `OC[C@H]1O[C@@H](n2cnc3c(=S)nc[nH]c32)[C@H](O)[C@@H]1O`, the Potency is reported as 2.13 µM (active). In the case of `CC1=Nc2ccc3ccccc3c2C1(C)C`, the Potency is reported as “inactive”. For `Cc1ccc2c(Br)cc(Br)c(O)c2n1`, the Potency was 26.8 µM (active). For `CCCCC(CC)COP(=O)(O)O` (centres undefined), the Potency was “inactive”. In the case of `COc1cc(C(=O)NC2CCN(C)CC2)ccc1Nc1ncc2c(n1)N(C1CCCC1)CC(F)(F)C(=O)N2C`, the Potency is reported as 31.8 µM (active). In the case of `CC(C)C=O`, the Potency is reported as “inactive”. In the case of `CC(C)C[C@H](NC(=O)[C@H](CCc1ccccc1)NC(=O)CN1CCOCC1)C(=O)N[C@@H](Cc1ccccc1)C(=O)N[C@@H](CC(C)C)C(=O)[C@@]1(C)CO1`, the Potency is reported as “inactive”.

Test: qHTS assay to identify small molecule antagonists of the retinoid acid receptor (RAR) signaling pathway - cell viability counter screen (AID 1159551); further: nearly all actives have a fitted effect of over 35% in size
Conditions: C3RL4 cells viability, ATP luminescence (CellTiter-Glo), 6 h; series mostly up to 92.4 µM
In short: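 ATP-based viability, C3RL4 cells, 6 h at 37 C with 1 uM final retinol co-added after compound; luminescence read 30 min post CellTiter-Glo, RT.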
In the case of `CCOc1ccc(Cc2nccc3cc(OCC)c(OCC)cc23)cc1OCC`, the Potency is reported as “inactive”. For `CCC(C)(C)OC`, the Potency was “inactive”. In the case of `O=C1c2ccccc2C(=O)C1c1ccc(Br)cc1`, the Potency is reported as “inactive”. For `COc1cc(N)c(Cl)cc1C(=O)NC1CCN(CCCOc2ccc(F)cc2)CC1OC` (centres undefined), the Potency was “inactive”. For `CC(C)=CCC/C(C)=C/CC/C(C)=C/C(=O)OCC(=O)[C@@]1(O)CC[C@H]2[C@@H]3CCC4=CC(=O)C=C[C@]4(C)[C@H]3[C@@H](O)C[C@@]21C`, the Potency was “inactive”. In the case of `CN1CCCC(n2nc(Cc3ccc(Cl)cc3)c3ccccc3c2=O)CC1` (centres undefined), the Potency is reported as “inactive”. With `C=CC(=O)[O-].C=CC(=O)[O-].[Zn+2]` the Potency was “inactive”. For `CCOc1cccc(-n2cc(C(=O)N3CCN(c4cc(C(=O)O)c5ccccc5c4)CC3)nc2-c2ccc(C)cc2)c1`, the Potency was “inactive”. In the case of `O=C(CCc1ccc(O)cc1)c1c(O)cc(O)cc1O`, the Potency is reported as “inactive”. In the case of `CCCCCCCCC(CCCCCC)C(=O)O` (centres undefined), the Potency is reported as “inactive”. For `Cc1ccc(Cl)c(Nc2ccccc2C(=O)O)c1Cl`, the Potency was “inactive”. With `CCc1ccccc1` the Potency was “inactive”. In the case of `CC(=O)OCC[N+](C)(C)C`, the Potency is reported as “inactive”. With `CC1CC(OC(=O)C(O)c2ccccc2)CC(C)(C)N1C` (centres undefined) the Potency was “inactive”. For `CC1(C)[C@@H](OC(=O)CCC(=O)O)CC[C@]2(C)[C@H]3C(=O)C=C4[C@@H]5C[C@@](C)(C(=O)O)CC[C@]5(C)CC[C@@]4(C)[C@]3(C)CC[C@@H]12`, the Potency was “inactive”. With `CC(C)c1nc(CN(C)C(=O)N[C@H](C(=O)N[C@@H](Cc2ccccc2)C[C@H](O)[C@H](Cc2ccccc2)NC(=O)OCc2cncs2)C(C)C)cs1` the Potency was “inactive”. With `COC(=O)CS` the Potency was “inactive”. In the case of `C[C@H]1c2cccc(O)c2C(O)=C2C(=O)[C@]3(O)C(O)=C(C(N)=O)C(=O)[C@@H](N(C)C)[C@@H]3[C@@H](O)[C@@H]21`, the Potency is reported as “inactive”. In the case of `C[C@@]12CCC[C@H]1[C@@H]1CC[C@H]3C[C@@H](O)CC[C@]3(C)[C@H]1CC2`, the Potency is reported as “inactive”. In the case of `CC(=O)NC1(c2cccc(F)c2)CCN(CC[C@@]2(c3ccc(Cl)c(Cl)c3)CN(c3ccccc3)C(=O)CO2)CC1`, the Potency is reported as “inactive”. With `CC(C)C=O` the Potency was “inactive”. For `CC(C)C[C@H](NC(=O)[C@H](CCc1ccccc1)NC(=O)CN1CCOCC1)C(=O)N[C@@H](Cc1ccccc1)C(=O)N[C@@H](CC(C)C)C(=O)[C@@]1(C)CO1`, the Potency was “inactive”.
